The values that follow come from PubChem BioAssay (Tox21).

Test [1] in a line: Nuclear factor erythroid 2-related factor 2/antioxidant responsive element (Nrf2/ARE) small molecule agonists: qHTS cell viability counter screen in human keratinocytes (AID 1919968; active = well fitted curve in the direction sought with a large enough effect in the repeat runs; an effect the other way counts as inactive or inconclusive; note: nearly all actives have a fitted effect of over 55% in size; note: potency is the fitted concentration of half-maximal effect). A digest of the protocol: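 Stably transfected HaCaT (KeratinoSens), 1,500/well. Test agents in DMSO were applied for 23 h, 37 C/5% CO2. CellTiter-Fluor was incubated 1 h before the fluorescence read.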

Test [2] is described as follows: Nuclear factor erythroid 2-related factor 2/antioxidant responsive element (Nrf2/ARE) small molecule agonists: luciferase reporter gene qHTS assay in human keratinocytes (AID 1919969). Note: nearly all actives have a fitted effect of over 35% in size. Note: potency is the fitted concentration of half-maximal effect.
Test [3] addresses KiSS-1 receptor (Homo sapiens) (UniProt Q969F8). Kind of test: Human kisspeptin (KISS1R) small molecule agonists, calcium flux assay in KISS1R-HEK293 cells (AID 1920064; active = well fitted curve in the direction sought with a large enough effect in the repeat runs; an effect the other way counts as inactive or inconclusive). Put shortly:
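After overnight (18 h) culture at 37 C/5% CO2, human KISS1R-HEK293 cells received calcium dye for 1 h, then test compound; emission at 540 nm (excitation 480 nm) was tracked for 3 min.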

Test [4] in a line: G protein-coupled receptor (GPCR) small molecule agonists, calcium flux assay: HEK293 wild type cell line counter screen (AID 1920065). A digest of the protocol:
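Following 18 h incubation at 37 C/5% CO2, plates got calcium dye for 1 h; compounds, ATP or DMSO were then pinned in and fluorescence followed kinetically (480/540 nm).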

Test [5] in a line: p53 small molecule agonists, cell-based qHTS assay with rat liver microsomes (AID 1963578). A digest of the protocol: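 Agonist mode in p53RE-bla reporter cells, with compounds co-incubated 16 h at 37 C alongside 0.5 mg/mL rat liver microsomes and 0.5 mg/mL NADPH (final), followed by a 2 h LiveBLAzer detection step.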
A short description of test [6]: p53 small molecule agonists, cell-based qHTS assay with rat liver microsomes: qHTS cell viability counter screen (AID 1963580). Note: nearly all actives have a fitted effect of over 45% in size. Note: potency is the fitted concentration of half-maximal effect. Put shortly: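 Rat liver microsome (0.5 mg/mL final) and NADPH (0.5 mg/mL final) co-incubation with compounds for 16 h at 37 C on HCT-116 p53RE-bla cells; cytotoxicity taken from intracellular ATP luminescence.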
(In qHTS, concentration-response curves come from the screen itself.)

Test [7] has as its target 5-hydroxytryptamine receptor 2A (Homo sapiens) (UniProt P28223). Kind of test: 5-hydroxytryptamine receptor 2A (HTR2A) small molecule antagonists, cell-based qHTS assay (AID 1963586). Note: nearly all actives have a fitted effect of over 45% in size. Note: potency is the fitted concentration of half-maximal effect. Put shortly: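 CHO cells stably expressing human HTR2A were plated for 18 h at 37 C, then loaded with calcium dye for 1 h. Compounds were preincubated 5 min at room temperature before DOI (4 nM solution) was added. Kinetic fluorescence was read for 3 min.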

For test [8] the target is unchanged. Kind of test: 5-hydroxytryptamine receptor 2A (HTR2A) small molecule agonists, cell-based qHTS assay (AID 1963587). Note: nearly all actives have a fitted effect of over 30% in size. Note: potency is the fitted concentration of half-maximal effect. A digest of the protocol: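 Kinetic calcium-flux fluorescence (2 min, 1 sec intervals) after compound addition in agonist mode. HTR2A-CHO cells were cultured 18 h, then dye-loaded 1 h at 37 C.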
Test [9] concerns the target Muscarinic acetylcholine receptor M1 (Homo sapiens) (UniProt P11229). Kind of test: Cholinergic receptor muscarinic 1 (CHRM1) small molecule agonists, cell-based qHTS assay (AID 1963589). Note: nearly all actives have a fitted effect of over 35% in size. A digest of the protocol: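 Kinetic fluorescence (1 s intervals) of calcium-sensitive dye in human M1 CHO cells after compound addition; cells pre-incubated 18 h at 37 C/5% CO2 and dye-loaded 1 h.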

The target of test [10] is Beta-2 adrenergic receptor (Homo sapiens) (UniProt P07550). Kind of test: Adrenergic beta2 receptor (ADRB2) small molecule antagonists, cell-based qHTS assay (AID 1963592). Note: nearly all actives have a fitted effect of over 50% in size. Note: potency is the fitted concentration of half-maximal effect. Put shortly:
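Assay format: CHO-ADRB2 cells, 18-20hr seeding at 37C/5% CO2, then compound plus 1nM isoproterenol agonist mix for 0.5hr RT. Homogeneous time-resolved fluorescence cAMP detection after 1hr, expressed as 665/615 nm ratio.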

For test [11] the target is unchanged. Briefly: Adrenergic beta2 receptor (ADRB2) small molecule agonists, cell-based qHTS assay (AID 1963593).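 Note: CHO cells stably overexpressing human ADRB2.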 A digest of the protocol: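 CHO cells stably over-expressing ADRB2 were plated overnight at 37C, then dosed with compounds plus a stimulation mix containing 100uM IBMX and 25uM Ro-20-1724 for 0.5hr at room temperature. cAMP was measured by HTRF competition, 1hr.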

Test [12] has as its target D(2) dopamine receptor (Homo sapiens) (UniProt P14416). Briefly: Dopamine D2 receptor (DRD2) small molecule agonists, cell-based qHTS assay (AID 1963594). Note: nearly all actives have a fitted effect of over 35% in size. Put shortly: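 cAMP accumulation in DRD2-HEK293 cells measured by HTRF after 1 h detection; compounds added 10 min before NKH477 (200nM […]) forskolin-analogue stimulation, 30 min at room temperature, with Ro20-1724 present at 0.1 mM final.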

Test [13] shares this target. Briefly: Dopamine D2 receptor (DRD2) small molecule antagonists, cell-based qHTS assay (AID 1963595; active = well fitted inhibition curve with a large enough effect in the signal ratio in the repeat runs, with a control signal flat; the % refers to the signal ratio; note: potency is the fitted concentration of half-maximal effect). A digest of the protocol:
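HEK293 cells stably expressing DRD2, preincubated with 0.1 mM Ro20-1724 and compounds 10 min, were stimulated with 200 nM NKH477 plus 12 nM quinpirole for 30 min at room temperature; cAMP measured by HTRF (665/620 nm).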

The nature of test [14]: p53 small molecule agonists, cell-based qHTS assay with human liver microsomes: qHTS cell viability counter screen (AID 1963579). Note: nearly all actives have a fitted effect of over 45% in size. Put shortly: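 Metabolically activated exposure: compounds, human liver microsomes and NADPH (0.5 mg/mL final apiece) were added to p53RE-bla cells seeded 5 h earlier, left 16 h at 37 C, and then assessed for viability by CellTiter-Glo luminescence.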

Test [15] is described as follows: p53 small molecule agonists, cell-based qHTS assay: qHTS cell viability counter screen (AID 1963581). Note: nearly all actives have a fitted effect of over 45% in size. A digest of the protocol: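 qHTS counter screen: 16 h compound exposure at 37 C of p53RE-bla HCT-116 cells (4,000 per well, seeded 5 h prior), cell viability by ATP luminescence.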
Test [16] can be described thus: p53 small molecule agonists, cell-based qHTS assay (AID 1963582; active = well fitted activation curve with a large enough effect in the signal ratio in the repeat runs, not every such curve was filed as active; the % refers to the signal ratio). A digest of the protocol: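 Measured: fluorescence from cleaved LiveBLAzer substrate. System: p53RE-bla cells, 16 h compound treatment at 37 C, 2 h substrate step at room temperature.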
The target of test [17] is Muscarinic acetylcholine receptor M1 (Homo sapiens) (UniProt P11229). Briefly: Cholinergic receptor muscarinic 1 (CHRM1) small molecule antagonists, cell-based qHTS assay (AID 1963588). Note: nearly all actives have a fitted effect of over 40% in size. Note: potency is the fitted concentration of half-maximal effect. A digest of the protocol:
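Compounds were tested at 15 concentrations in three independent runs. Dye-loaded CHRM1-CHO cells were exposed 5 min at room temperature before stimulation by acetylcholine added at 50nM. Intracellular calcium was read kinetically on FDSS for 3 min.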

Test [18] can be described thus: cAMP Responsive Elements (CRE) small molecule agonists, cell-based qHTS assay (AID 1963590). Put shortly:
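Test agents in DMSO were incubated 3 h at 37 C/5% CO2 with CRE-bla HEK 293T cells seeded 18 h earlier; LiveBLAzer B/G FRET substrate was added and read after 2 h at room temperature.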

Test [19] can be described thus: cAMP Responsive Elements (CRE) small molecule antagonists, cell-based qHTS assay (AID 1963591; active = well fitted inhibition curve with a large enough effect in the signal ratio in the repeat runs, not every such curve was filed as active; the % refers to the signal ratio). Put shortly: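 Reporter line CRE-bla HEK 293T in dialyzed-FBS DMEM; cells preincubated 18 h, treated 3 h with compound plus NKH477 (0.25 uM final); LiveBLAzer FRET, 2 h RT.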

A number with no mark means an inactive call. Inconclusive results are not listed. Activity calls are given as the source filed them. Unless noted, calls come from the whole dose curve.

Sequence of KiSS-1 receptor (Homo sapiens) (Q969F8 whole entry, looked up): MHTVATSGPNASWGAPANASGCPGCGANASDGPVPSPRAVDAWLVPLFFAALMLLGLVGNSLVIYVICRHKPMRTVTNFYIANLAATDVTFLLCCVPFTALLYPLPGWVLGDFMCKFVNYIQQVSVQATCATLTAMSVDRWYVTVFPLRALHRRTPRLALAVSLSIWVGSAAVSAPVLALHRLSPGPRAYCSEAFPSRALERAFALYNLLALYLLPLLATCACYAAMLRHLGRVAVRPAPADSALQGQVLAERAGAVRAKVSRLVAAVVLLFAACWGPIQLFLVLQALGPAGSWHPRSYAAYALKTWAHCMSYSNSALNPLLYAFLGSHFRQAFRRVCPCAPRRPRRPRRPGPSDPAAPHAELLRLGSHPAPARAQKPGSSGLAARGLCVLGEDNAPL
Sequence of 5-hydroxytryptamine receptor 2A (Homo sapiens) (P28223 whole entry, looked up): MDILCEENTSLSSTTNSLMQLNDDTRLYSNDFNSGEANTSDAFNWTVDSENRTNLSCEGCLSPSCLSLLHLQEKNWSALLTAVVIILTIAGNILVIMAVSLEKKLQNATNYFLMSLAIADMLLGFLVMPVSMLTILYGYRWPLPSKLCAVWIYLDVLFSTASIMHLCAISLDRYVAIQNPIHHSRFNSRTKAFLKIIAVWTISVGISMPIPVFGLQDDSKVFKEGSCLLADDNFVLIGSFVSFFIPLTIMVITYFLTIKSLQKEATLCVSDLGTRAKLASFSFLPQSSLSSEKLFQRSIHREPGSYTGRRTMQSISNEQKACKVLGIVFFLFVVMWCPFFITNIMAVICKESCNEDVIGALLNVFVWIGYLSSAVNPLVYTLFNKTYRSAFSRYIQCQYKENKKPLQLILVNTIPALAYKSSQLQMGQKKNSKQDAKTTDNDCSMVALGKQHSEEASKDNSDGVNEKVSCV
Sequence of Muscarinic acetylcholine receptor M1 (Homo sapiens) (P11229 whole entry, looked up): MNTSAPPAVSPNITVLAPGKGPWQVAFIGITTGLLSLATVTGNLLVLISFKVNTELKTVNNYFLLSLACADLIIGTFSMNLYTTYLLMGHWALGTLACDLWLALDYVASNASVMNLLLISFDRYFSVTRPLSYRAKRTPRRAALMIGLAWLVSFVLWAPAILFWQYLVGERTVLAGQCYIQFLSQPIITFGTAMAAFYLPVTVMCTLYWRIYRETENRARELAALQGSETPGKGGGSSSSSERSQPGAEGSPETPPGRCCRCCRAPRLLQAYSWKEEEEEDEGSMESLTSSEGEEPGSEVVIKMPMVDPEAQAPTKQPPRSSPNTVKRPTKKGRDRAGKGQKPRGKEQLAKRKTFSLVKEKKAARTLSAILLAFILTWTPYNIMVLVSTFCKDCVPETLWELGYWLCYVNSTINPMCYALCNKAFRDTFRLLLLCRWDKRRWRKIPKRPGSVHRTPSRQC
Sequence of D(2) dopamine receptor (Homo sapiens) (P14416 whole entry, looked up): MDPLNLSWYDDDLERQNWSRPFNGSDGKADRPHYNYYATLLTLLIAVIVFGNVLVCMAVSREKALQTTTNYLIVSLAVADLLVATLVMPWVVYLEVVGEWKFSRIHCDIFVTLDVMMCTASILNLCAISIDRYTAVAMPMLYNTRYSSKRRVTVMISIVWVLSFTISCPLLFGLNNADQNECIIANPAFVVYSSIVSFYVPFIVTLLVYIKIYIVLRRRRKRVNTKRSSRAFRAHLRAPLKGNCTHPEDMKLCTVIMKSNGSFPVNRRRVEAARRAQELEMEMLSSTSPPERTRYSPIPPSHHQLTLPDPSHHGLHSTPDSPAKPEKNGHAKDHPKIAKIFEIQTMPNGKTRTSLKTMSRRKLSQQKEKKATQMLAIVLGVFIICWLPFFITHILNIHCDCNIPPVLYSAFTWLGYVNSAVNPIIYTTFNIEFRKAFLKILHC
Sequence of Beta-2 adrenergic receptor (Homo sapiens) (P07550 whole entry, looked up): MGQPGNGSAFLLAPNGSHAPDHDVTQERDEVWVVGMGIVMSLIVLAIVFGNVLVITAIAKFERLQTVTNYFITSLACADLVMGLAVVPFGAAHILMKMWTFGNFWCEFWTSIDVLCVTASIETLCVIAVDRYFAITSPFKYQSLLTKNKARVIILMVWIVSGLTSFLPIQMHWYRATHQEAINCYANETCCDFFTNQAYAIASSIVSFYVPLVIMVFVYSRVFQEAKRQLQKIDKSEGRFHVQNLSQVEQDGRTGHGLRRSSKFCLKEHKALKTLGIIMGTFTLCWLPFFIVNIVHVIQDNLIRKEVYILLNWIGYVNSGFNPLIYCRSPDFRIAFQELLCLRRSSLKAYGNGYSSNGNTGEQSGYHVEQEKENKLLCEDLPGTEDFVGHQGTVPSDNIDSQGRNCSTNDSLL

Turning to `CCCc1c(OCCCOc2ccc(OCC(=O)O)cc2)ccc(C(C)=O)c1O`, the Potency entry in test [1], in test [2], in [3], in test [4], in [5] and in test [7] was “inactive” in each case. In addition, the Potency result in [9], in test [10], in test [11], in [12] and in [13] was “inactive” throughout. Also, the results for the Potency in test [6] and in [8] were 40.8 µM (active) and 54.9 µM (active), respectively.
For `O=C1C=CC(=O)N1c1ccc(Cc2ccc(N3C(=O)C=CC3=O)cc2)cc1`, the Potency is 27.3 µM (active) in test [1]; 9.69 µM (active) in test [2]; 37.5 µM (active) in test [7]; 43.6 µM (active) in [8]; 4.33 µM (active) in test [13]. In addition, the Potency entry in test [3], in test [4] and in test [5] was “inactive” each time.
Turning to `CC(C)(C)CC(C)(C)c1ccc(OCCO)cc1`, the Potency result in test [1], in test [2], in [3], in test [4], in [14] and in [6] was “inactive” each time. In addition, the Potency result in [15], in test [16], in [7], in test [9], in test [10] and in test [12] was “inactive” throughout.
Regarding `O=C(OCC(COC(=O)c1cccnc1)(COC(=O)c1cccnc1)COC(=O)c1cccnc1)c1cccnc1`, the Potency result in [1], in test [2], in test [3], in [4], in test [14] and in test [6] was “inactive” in each case. The Potency result in test [15], in [7], in test [8], in [17], in test [9] and in test [18] was “inactive” in each case. Moreover, the Potency entry in test [11] and in test [13] was “inactive” in each case.
With `Cc1[nH]cnc1C[C@H]1CCc2c(C)c3ccccc3n2C1=O`, the Potency result in test [1], in test [2], in test [3], in [4], in [5] and in test [14] was “inactive” in each case. The Potency entry in test [6], in test [15], in test [16], in [9], in [18] and in test [12] was “inactive” in each case. Besides, the Potency is 1.46 µM (active) in [7]; 42.6 µM (active) in test [8]; 25.9 µM (active) in test [17]; 23.7 µM (active) in test [10]; 53.1 µM (active) in [13].
For `NC(CSCC(=O)O)C(=O)O` (stereo not given), the Potency result in test [1], in test [2], in [3], in test [4], in test [5] and in test [14] was “inactive” each time. Also, the Potency entry in test [6], in [15], in [16], in [7], in [8] and in test [17] was “inactive” each time. Besides, the Potency result in test [9], in test [18], in test [19], in [10] and in test [12] was “inactive” in each case.
As to `CC(C)C[C@H](NC(=O)CNC(=O)[C@H](Cc1ccc(O)cc1)NC(=O)[C@H](CO)NC(=O)[C@H](Cc1c[nH]c2ccccc12)NC(=O)[C@H](Cc1cnc[nH]1)NC(=O)[C@@H]1CCC(=O)N1)C(=O)N[C@@H](CCCN=C(N)N)C(=O)N1CCC[C@H]1C(=O)NCC(N)=O` (stereo in doubt), the Potency result in test [1], in [2], in test [3], in test [4], in [5] and in [14] was “inactive” throughout. Moreover, the Potency entry in [15], in [16], in test [18], in [19], in test [10] and in test [11] was “inactive” each time. The Potency entry in test [12] and in [13] was “inactive” throughout.
